Experimental findings from PubChem BioAssay (NCI) are described below.

Common to all, as to test: NCI-60 one-dose screen, 48 h (100 = growth as untreated, 0 = no growth, -100 = all killed)
One assay deals with NCI-H23 lung. Particulars: 10 µM.
A further assay deals with NCI-H226 lung. The following applies: 10 µM.
Another assay deals with NCI-H322M lung. The following applies: 10 µM.
The next assay relates to HOP-62 NSCLC. The following applies: 10 µM.
The test system of a further assay is NCI-H460 lung. The following applies: 10 µM.
The test system of another assay is HOP-92 NSCLC. The following applies: 10 µM.
The subject of a further assay is NCI-H522 lung. The following applies: 10 µM unless noted.
The next assay deals with A549/ATCC NSCLC. Particulars: 10 µM.
For the next assay, the system named is 786-0 renal. The following applies: 10 µM.
The test system of a further assay is COLO 205 colon. Particulars: 10 µM.
A further assay deals with DU-145 prostate. The following applies: 10 µM unless noted.
In the next assay the test system is K-562 leukemia. Particulars: 10 µM.
A further assay relates to MALME-3M melanoma. The following applies: 10 µM.
A further assay deals with MDA-MB-231 breast. The following applies: 10 µM.
A further assay relates to RXF 393 renal. Particulars: 10 µM unless noted.
The subject of the next assay is SF-268 CNS. The following applies: 10 µM.
A further assay relates to SF-295 CNS. The following applies: 10 µM.
A further assay deals with SF-539 CNS. The following applies: 10 µM.
The test system of another assay is UACC-257 melanoma. Particulars: 10 µM.

SMILES strings stand for the structures. “And” between values parts separate entries of the source, which are not always exact repeats. Identical values can stand only once. The panel holds about 83,000 compounds, 20% with a hit somewhere; the sample as a whole holds those more often.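 Cell lines were cultured in 96-well plates, exposed to a single compound concentration, and assessed for percent growth 48 hours later.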 The source made the active and inactive calls. The calls were made as follows: active = growth percent below 10; inactive = the rest. Where a SMILES comes first, the peptide text is derived from it. [ ]: non-standard residue; d: D form. ξ: configuration not given here. ξV = CC(C)C(N)C(=O)O

On to `Nc1nc(=S)c2ncn(C3OC(CO)C(O)C3O)c2[nH]1` (stereo not drawn), for which the growth in the assay on NCI-H23 lung was 102% (inactive) and 25.8% (inactive); in the assay with NCI-H226 lung, 113% (inactive) and 35.5% (inactive); in the assay on NCI-H322M lung it was 128% (inactive) and 64.3% (inactive); in the assay on HOP-62 NSCLC, 106% (inactive) and 35.4% (inactive); in the assay with NCI-H460 lung it was 120% (inactive) and 9.3% (active); with HOP-92 NSCLC, 29.5% (inactive). Also, the growth in the assay with NCI-H522 lung was 96.7% (inactive) and -12% (active); in the assay on A549/ATCC NSCLC it was 92.9% (inactive) and 27.9% (inactive); with 786-0 renal, 103% (inactive) and 22.2% (inactive); in the assay with COLO 205 colon, 155% (inactive) and 12.4% (inactive); in the assay with DU-145 prostate it was 108% (inactive) and 23.2% (inactive); with K-562 leukemia it was 108% (inactive). Also, the growth in the assay on MALME-3M melanoma is 170% (inactive) and 15% (inactive); in the assay on MDA-MB-231 breast, 105% (inactive) and 26.1% (inactive); in the assay on RXF 393 renal it was 108% (inactive) and -8.38% (active); in the assay on SF-268 CNS, 101% (inactive) and 34.5% (inactive); in the assay on SF-295 CNS it was 109% (inactive) and 18.3% (inactive); in the assay with SF-539 CNS, 107% (inactive) and 22.3% (inactive). In addition, the growth with UACC-257 melanoma was 98.9% (inactive) and 31.5% (inactive).
As to `CC1=CC(C)=Nc2ccc(Cl)cc2N1`, the growth in the assay with NCI-H23 lung is 94.1% (inactive); in the assay with NCI-H226 lung it was 97.6% (inactive); with NCI-H322M lung it was 102% (inactive); with HOP-62 NSCLC, 105% (inactive); in the assay on NCI-H460 lung, 101% (inactive); with HOP-92 NSCLC, 96.9% (inactive). Further, the growth with NCI-H522 lung is 103% (inactive); in the assay on A549/ATCC NSCLC, 114% (inactive); in the assay with 786-0 renal, 106% (inactive); in the assay on COLO 205 colon, 106% (inactive); in the assay on DU-145 prostate, 106% (inactive); in the assay with K-562 leukemia, 90.3% (inactive). Further, the growth was 96.9% (inactive) in the assay with MALME-3M melanoma; 110% (inactive) with MDA-MB-231 breast; 113% (inactive) with RXF 393 renal; 98.9% (inactive) in the assay on SF-268 CNS; 107% (inactive) in the assay on SF-295 CNS; 100% (inactive) in the assay on SF-539 CNS. For the same compound, in the assay on UACC-257 melanoma, the growth was 104% (inactive).
In the case of `O=C1NC(=O)c2cc([N+](=O)[O-])ccc21`, the growth was 105% (inactive) in the assay on NCI-H23 lung; 97.7% (inactive) in the assay on NCI-H226 lung; 99% (inactive) with NCI-H322M lung; 101% (inactive) with HOP-62 NSCLC; 105% (inactive) in the assay with NCI-H460 lung; 82.3% (inactive) with HOP-92 NSCLC. Also, the growth with NCI-H522 lung is 102% (inactive); with A549/ATCC NSCLC it was 107% (inactive); in the assay with 786-0 renal, 112% (inactive); in the assay on COLO 205 colon, 111% (inactive); in the assay on DU-145 prostate, 112% (inactive); with K-562 leukemia it was 119% (inactive). Further, the growth in the assay on MALME-3M melanoma is 106% (inactive); with MDA-MB-231 breast it was 107% (inactive); in the assay on RXF 393 renal, 108% (inactive); with SF-268 CNS it was 106% (inactive); in the assay with SF-295 CNS it was 101% (inactive); in the assay with SF-539 CNS, 101% (inactive). For the same compound, the growth in the assay with UACC-257 melanoma was 104% (inactive).
Consider `O=C(O)COc1ccc(OCC(=O)O)cc1`, for which the growth in the assay with NCI-H23 lung was -0.769% (active); with NCI-H226 lung it was -60.2% (active); in the assay on NCI-H322M lung it was 39.3% (inactive); in the assay with HOP-62 NSCLC, -15% (active); in the assay on NCI-H460 lung, -17.8% (active); in the assay on HOP-92 NSCLC it was -3.9% (active). Moreover, the growth with NCI-H522 lung is -3.87% (active); in the assay on 786-0 renal, -9.28% (active); in the assay with COLO 205 colon it was 16% (inactive); in the assay with DU-145 prostate, 5.6% (active); with K-562 leukemia, 20% (inactive); in the assay on MALME-3M melanoma it was 21.3% (inactive). The growth in the assay with MDA-MB-231 breast was 27.8% (inactive); in the assay on RXF 393 renal it was 24.7% (inactive); in the assay on SF-268 CNS, 14.2% (inactive); in the assay on SF-295 CNS, -9.53% (active); in the assay on SF-539 CNS, -0.842% (active).
With `COc1c(O)cc2oc3cc(O)c(CC=C(C)C)c(O)c3c(=O)c2c1CC=C(C)C`, the growth in the assay with NCI-H226 lung was 72.9% (inactive); in the assay on NCI-H322M lung, 83.6% (inactive); in the assay with HOP-62 NSCLC it was 75.7% (inactive); with NCI-H460 lung it was 28.4% (inactive); in the assay on HOP-92 NSCLC, 77% (inactive); with NCI-H522 lung, 60.4% (inactive). For the same compound, the growth in the assay on A549/ATCC NSCLC is 54.3% (inactive); in the assay on 786-0 renal, 78.4% (inactive); with COLO 205 colon it was 95.2% (inactive); with DU-145 prostate, 62% (inactive); in the assay with K-562 leukemia it was 26.7% (inactive); in the assay with MALME-3M melanoma, 87.4% (inactive). For the same compound, the growth was 40.2% (inactive) in the assay on MDA-MB-231 breast; 83% (inactive) with RXF 393 renal; 57.9% (inactive) in the assay with SF-268 CNS; 56.2% (inactive) with SF-295 CNS; 89% (inactive) with SF-539 CNS.
For `CC(C)C(NC(=O)CN)C(=O)O` (stereo not drawn) (H-Gly-[ξV]-OH), the growth in the assay with NCI-H23 lung was 101% (inactive) and 106% (inactive); with NCI-H226 lung, 102% (inactive) and 100% (inactive); with NCI-H322M lung, 100% (inactive) and 105% (inactive); in the assay on HOP-62 NSCLC it was 106% (inactive) and 98% (inactive); in the assay on NCI-H460 lung, 113% (inactive) and 103% (inactive); in the assay on HOP-92 NSCLC, 102% (inactive). For the same compound, the growth in the assay on NCI-H522 lung was 95.9% (inactive) and 89.7% (inactive); in the assay on A549/ATCC NSCLC it was 95% (inactive) and 99.2% (inactive); with 786-0 renal, 95.1% (inactive) and 106% (inactive); with COLO 205 colon, 117% (inactive) and 113% (inactive); with DU-145 prostate, 107% (inactive) and 110% (inactive); in the assay with K-562 leukemia, 92.9% (inactive) and 104% (inactive). The growth in the assay on MALME-3M melanoma was 101% (inactive) and 99.8% (inactive); with MDA-MB-231 breast it was 106% (inactive); in the assay on RXF 393 renal, 104% (inactive) and 108% (inactive); in the assay on SF-268 CNS, 104% (inactive) and 101% (inactive); in the assay with SF-295 CNS, 97.4% (inactive) and 101% (inactive); in the assay with SF-539 CNS, 103% (inactive) and 106% (inactive). Further, the growth with UACC-257 melanoma was 110% (inactive) and 101% (inactive).
As for `CSC1SCC2C(=O)N(C)C(C(C)C)C(=O)OCC(NC(=O)c3cnc4ccccc4n3)C(=O)NC(C)C(=O)N(C)C1C(=O)N(C)C(C(C)C)C(=O)OCC(NC(=O)c1cnc3ccccc3n1)C(=O)NC(C)C(=O)N2C` (stereo not drawn), the growth in the assay on NCI-H226 lung is -5.57% (active); in the assay with NCI-H322M lung, 9.51% (active); in the assay with HOP-62 NSCLC it was -12.4% (active); with NCI-H460 lung it was 4.33% (active); in the assay on HOP-92 NSCLC, -20.3% (active); in the assay with NCI-H522 lung, -16.1% (active). The growth was -15.2% (active) in the assay with A549/ATCC NSCLC; -10.6% (active) in the assay on 786-0 renal; -45.3% (active) in the assay on COLO 205 colon; -19.5% (active) with DU-145 prostate; -61.8% (active) in the assay on K-562 leukemia; -23.1% (active) with MALME-3M melanoma. Further, the growth in the assay on MDA-MB-231 breast was -8.05% (active); in the assay with RXF 393 renal, -0.0463% (active); with SF-268 CNS, -2.43% (active); in the assay on SF-295 CNS it was -22.3% (active); in the assay with SF-539 CNS it was -52.9% (active); in the assay with UACC-257 melanoma, -13.6% (active).
